Screening results from PubChem BioAssay.
Rows were chosen to be rich in hits. Some 2.2% of all compounds tested hit in one or more screens of this group.
aSyn 5UTR inh – MLPCN primary screen, SNCA 5' untranslated region. alpha-synuclein 5'UTR reporter, inhibitor activity. inhibition, % (tested at 7.5 µM). hit rate 0.82% among 300,000; in the data active = inhibition above about 60%;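 also: H4 neuroglioblastoma cells stably carrying SNCA 5'UTR luciferase fusion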
Ba/F3 V617F tox – loss of viability in JAK2V617F-driven Ba/F3 cells; Ba/F3 EpoR-JAK2V617F viability, ATP luminescence; inhibition, % at 5.6 µM; hit rate 1.1% among 220,000;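 active = inhibition above the campaign mean plus 3 SD over all tested compounds, cut at about 24% in these data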;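 also: cytokine-independent growth of Ba/F3 cells driven by EpoR plus mutant JAK2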
BaF3 parental – reduces parental Ba/F3 cell viability, JAK2V617F counter-screen. CellTiter-Glo ATP luminescence. inhibition, % at 5.6 µM. hit rate 1.1% among 220,000. AID 1486;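 active = inhibition above a per-campaign cutoff, the mean inhibition of all tested compounds plus 3 SD, cut at about 27% in these data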
APP 5UTR inh – APP translation inhibition. SH-SY5Y APP 5'UTR-luciferase reporter, luminescence. inhibition, % at 2 µM. hit rate 0.82% among 190,000;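 active = inhibition above a set limit, derived from the sample mean plus 3 SD, cut at about 45% in these data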
IEC-6 cytotox – counter-screen for KLF5 inhibitors: cytotoxicity in IEC-6 cells; IEC-6 cytotoxicity, luminescence viability; inhibition, % at 5 µM; hit rate 0.78% among 290,000; in the data active = inhibition above about 22%
KLF5 inh – suppresses KLF5 promoter-driven expression; DLD-1 KLF5 promoter-luciferase reporter, luminescence; inhibition, % at 5 µM; hit rate 0.23% among 290,000; AID 1700;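 active = inhibition above a per-plate limit of that plate's mean compound inhibition plus 3 SD, cut at about 60% in these data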;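 also: higher means less KLF5 promoter-driven luciferase light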
Hits are given with their value; n = inactive; x = no result shown.

SMILES	aSyn 5UTR inh	Ba/F3 V617F tox	BaF3 parental	APP 5UTR inh	IEC-6 cytotox	KLF5 inh
Cc1ccc2c(c1)nnn2C1CCN(S(=O)(=O)c2ccc(C(=O)N3C(C)CCCC3C)cc2)CC1 (centres undefined)	n	51	58	n	n	n
CN(CC(=O)NCc1ccccn1)S(=O)(=O)c1ccc2ccccc2c1	n	n	n	n	n	n
Brc1ccc2[nH]c3c(c2c1)CCC3	n	n	n	x	n	n
COC(=O)c1ccc2c(c1)C(C)(C)C(/C=C/c1ccccc1O)=[N+]2C	118	n	n	n	n	n
Cc1nc2scc(-c3ccccc3)c2c(=O)n1N=C1C=CC(=O)C=C1	n	49.3	n	80.5	n	n
COc1ccc(/C=N/NC(=O)c2cc3cc(OC)c(OC)cc3[nH]2)cc1	n	x	x	x	n	n
COc1ccc(/C=C(/NC(=O)c2ccc(C)cc2)C(=O)N2CCCC2)cc1OC	n	x	x	x	n	n
CCn1c2ccccc2c2cc(CNCc3ccc(OC)cc3OC)ccc21	63	n	n	n	n	n
Cn1c(COc2ccccc2)nnc1SCC(=O)NC1CCCC1	n	x	x	x	n	n
CN1CCN(c2ccc(S(=O)(=O)N3CCCCC3)cc2NC(=O)Cc2ccc(Cl)cc2)CC1	n	52.1	38.0	n	n	n
Cc1ccc(S(=O)(=O)Nc2ccccc2-c2ccccc2NS(=O)(=O)c2ccc(C)cc2)cc1	n	n	n	n	n	n
CCCCCNC1=CC(=O)CC(c2ccccc2)C1 (centres undefined)	n	n	n	n	n	n
Cc1ccc(N2C(N)=NC(N)=NC2(C)C)c(C)c1	n	87	100	n	n	n
Cc1nn(Cc2cccc(F)c2)c(C)c1NC(=O)c1ccc(COc2ccccc2Cl)cc1	69	n	n	n	n	n
CCCOc1ccc(-c2nnc(-c3ccco3)o2)cc1	65	n	n	n	n	n
CC1CC(C)CN(C(=O)COC(=O)CNC(=O)C23CC4CC(CC(C4)C2)C3)C1 (centres undefined)	n	x	x	x	x	x
CC1(C)CC(=O)c2c(nc(SCC(=O)Nc3nsc(-c4ccccc4)n3)c(C#N)c2-c2ccccc2)C1	74.1	n	n	n	n	n
O=C(Nc1nc2ccc(F)cc2s1)c1ccccn1	102	n	n	n	71	n
COC(=O)Cn1ncc2c3ccccc3n(C)c2c1=O	n	n	90	n	n	n
O=C(N/N=C/c1ccc(F)cc1)c1ccc(OCc2ccccc2)cc1	n	n	49.4	x	n	n
Cc1cc(C(=O)CSc2nnc3ccccn23)c(C)n1-c1ccccc1	102	n	n	n	n	n
CCOC(=O)C(=O)N1CCC(C(=O)OCC)CC1	n	n	n	x	n	n
Cc1[nH]nc2nc(SCC(=O)NCCC3=CCCCC3)n(-c3ccc(Br)cc3)c(=N)c12	74.5	x	x	x	n	n
Brc1cccc(-c2nnc3n2CCCCC3)c1	n	n	96.4	n	n	n
O=c1[nH]c2ccccc2nc1NCc1ccccc1	n	x	x	x	n	n
SMILES	aSyn 5UTR inh	Ba/F3 V617F tox	BaF3 parental	APP 5UTR inh	IEC-6 cytotox	KLF5 inh
Cc1nn(Cc2c(F)c(F)c(F)c(F)c2F)c(C)c1NC(=O)c1cccc(COc2ccccc2Cl)c1	n	n	n	n	n	n
Cc1ccc2cc(CN(CC3CCCO3)C(=S)Nc3ccccc3)c(=O)[nH]c2c1C (centres undefined)	72.3	n	n	53.0	n	n
Nc1ccc2oc(-c3cccc4ccccc34)nc2c1	70.8	n	n	48.7	n	n
CC(=O)Nc1cccc(NC(=O)c2ccco2)c1	n	n	n	n	n	n
COc1ccc(-n2ncc3c2CC(C)(C)CC3NC(=O)c2ccoc2C)cc1 (centres undefined)	n	x	x	x	n	n
O=C1CCC(=O)N1c1ccc(-c2nc3ccccc3s2)cc1	n	n	88.6	n	n	n
O=C(NC(=S)Nc1cccc2cccnc12)c1ccccc1	n	n	102	n	n	n
O=C(CC1C(=O)NCCN1C(=O)c1ccc([N+](=O)[O-])cc1)Nc1ccc(F)cc1 (centres undefined)	n	x	x	x	n	n
CCOC(=O)c1c(CSc2ccc(CC)cc2)oc2ccc(O)c(CN(C)C)c12	66	x	x	x	n	n
CCn1c(SCC(=O)N2CCC(C)CC2)nc2c(c1=O)SC(C)C2 (centres undefined)	n	x	x	x	n	n
CC(=O)c1ccc(NC(=O)c2noc3c2CCC3)cc1	71.5	n	n	n	n	n
CC(=O)C1=NN(c2ccccc2)C(c2cccs2)N1c1ccccc1 (centres undefined)	x	n	43	n	n	n
CCn1cc(CNC(=O)C2CCC(=O)N(C3CCCCCC3)C2)cn1 (centres undefined)	n	x	x	x	n	n
O=C(NNc1cc(N2CCOCC2)nc(N2CCOCC2)n1)c1ccc(Cl)c(Cl)c1	n	n	n	n	n	n
CCOC(=O)C1(Cc2cccc(OC)c2)CCCN(C(=O)CCN2CCCO2)C1 (centres undefined)	n	x	x	x	n	n
COc1ccc(CCNc2ncnc3c2oc2ccccc23)cc1OC	n	51	62	n	n	n
COc1ccccc1/C=C/C(=O)OCC(=O)Nc1cc(C(F)(F)F)ccc1N1CCOCC1	n	n	n	61	n	n
CCn1nc(C)c(CNC(=O)c2cc(COc3ccc(F)cc3Cl)on2)c1C	n	67	64	x	n	n
Cc1c(C(C)C)c(=O)n(-c2ccc(S(=O)(=O)NCc3ccccc3)cc2)n1C	n	42	72	n	n	n
O=C(Nc1cnn(Cc2ccc(F)cc2)c1)c1noc2c1CCCC2	n	54.8	57.9	n	n	n
CN1C(=O)Cc2cc(S(=O)(=O)Nc3ccc(N4CCOCC4)cc3)ccc21	n	x	x	x	n	n
CCOc1[nH]n(-c2ccccc2)c(=O)c1C=NCc1ccncc1	n	n	n	48.9	n	n
CC(C)COc1ccc(-c2nnc(-c3ccco3)o2)cc1	86	n	n	n	n	n
CC(=O)N1CCCc2cc(S(=O)(=O)N3CCCC(C)C3)ccc21 (centres undefined)	n	x	x	x	n	n
CCOC(=O)c1c(-c2ccccc2)oc2cc(CN(C)C)c(O)c(CN(C)C)c12	n	n	n	53.2	n	n
SMILES	aSyn 5UTR inh	Ba/F3 V617F tox	BaF3 parental	APP 5UTR inh	IEC-6 cytotox	KLF5 inh
CCn1c(=O)c2cc(C(=O)NCCOC)sc2c2ccccc21	n	x	x	x	n	n
COc1ccc(CNC(=O)[C@H](C)NC(=O)N2CCn3c2nc2ccccc23)cc1	n	x	x	x	n	n
Cc1cccc(C(=O)Oc2c(Br)cc(Br)cc2/C=N/NC(=O)c2ccncc2)c1	n	x	x	x	n	n
CCCCCCCCCCCCOC(=O)C[N+](C)(C)C	n	n	n	x	n	n
O=C(COC(=O)CN1C(=O)C2CCCCC2C1=O)NC1CCS(=O)(=O)C1 (centres undefined)	n	n	n	n	n	n
CN(Cc1ccccc1Cl)C(=O)C1CCC(=O)N(C2CCCCCC2)C1 (centres undefined)	n	x	x	x	n	n
O=c1[nH]cnc2onc(-c3ccc(F)cc3)c12	n	x	x	x	n	n
CCN(CC)S(=O)(=O)c1ccc(C(=O)NCCOC(=O)c2ccc(F)cc2F)cc1	n	x	x	x	n	n
O=C(C[n+]1ccc(C(=O)NCc2ccccc2)cc1)c1ccc2c(c1)OCCO2	n	n	n	n	n	n
